Test results published in PubChem BioAssay (Tox21).
Results filed as inconclusive are left out. Activity calls are given as the source filed them. Unless noted, calls follow the shape of the dose curve; as a rule, active = well fitted curve in the direction sought with a large enough effect in the repeat runs; inconclusive = weak or mixed curves; inactive = no such curve, though single readings can be large; an effect the other way counts as inactive or inconclusive.

How the values were obtained:
[1] = target: Estrogen receptor beta (Homo sapiens) (UniProt Q92731); experiment: qHTS assay to identify small molecule agonists of the estrogen receptor beta (ER-beta) signaling pathway (AID 1259377; active = well fitted activation curve with a large enough effect in the signal ratio in the repeat runs, not every such curve was filed as active; the % refers to the signal ratio)
Sequence of Estrogen receptor beta (Homo sapiens) (Q92731 whole entry, looked up): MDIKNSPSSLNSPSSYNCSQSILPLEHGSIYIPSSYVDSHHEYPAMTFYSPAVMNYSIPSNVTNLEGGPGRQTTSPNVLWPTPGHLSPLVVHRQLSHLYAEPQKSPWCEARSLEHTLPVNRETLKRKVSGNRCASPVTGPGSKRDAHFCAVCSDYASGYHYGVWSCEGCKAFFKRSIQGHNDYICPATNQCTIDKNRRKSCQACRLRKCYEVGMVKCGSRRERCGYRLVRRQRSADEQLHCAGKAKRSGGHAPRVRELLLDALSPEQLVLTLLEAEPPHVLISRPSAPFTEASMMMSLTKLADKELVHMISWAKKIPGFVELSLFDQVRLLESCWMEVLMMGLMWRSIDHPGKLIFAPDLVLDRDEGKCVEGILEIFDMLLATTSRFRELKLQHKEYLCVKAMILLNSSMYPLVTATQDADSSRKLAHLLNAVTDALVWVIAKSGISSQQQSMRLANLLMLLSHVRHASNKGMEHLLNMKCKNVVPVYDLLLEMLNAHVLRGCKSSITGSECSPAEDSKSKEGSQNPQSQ
Procedure, shortened: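 HEK293T ER-beta-UAS-bla; 2% charcoal-stripped FBS; cells pre-incubated 6 hr, compound 16 hr, 37C/5% CO2; LiveBLAzer B/G FRET substrate 2 h RT; fluorescence intensity read.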

[2] = target: Estrogen receptor beta (Homo sapiens) (UniProt Q92731); experiment: qHTS assay to identify small molecule antagonists of the estrogen receptor beta (ER-beta) signaling pathway (AID 1259378; active = well fitted inhibition curve with a large enough effect in the signal ratio in the repeat runs, not every such curve was filed as active; the % refers to the signal ratio; also: potency is read from the fitted curve at half-maximal effect)
Procedure, shortened: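 Antagonist mode: compounds added to beta-lactamase reporter HEK293T ER-beta-UAS cells stimulated with E2 (1nM final), 16 hr at 37C. LiveBLAzer B/G FRET substrate, 2 hours room temperature, fluorescence read-out.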

[3] = qHTS assay to identify small molecule agonists of the androgen receptor (AR) signaling pathway in the presence of an antagonist - cell viability counter screen (AID 1259379); also: nearly all actives have a fitted effect of over 25% in size; also: potency is read from the fitted curve at half-maximal effect;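 as to activity change, negative = cytotoxicity: MDA-kb2 human breast cancer cells carrying an MMTV luciferase reporter; series mostly up to about 92 µM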
Procedure, shortened: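 Cells: MDA-kb2 (MMTV-luc, AR and GR elements), 3,000/well, 5 hr settle. Added: nilutamide 3.0uM final, then compounds (15 conc.). Incubation: 16 hr, 37C, no CO2. Read-out: CellTiter-Fluor, 1 hr, fluorescence.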

[4] = qHTS assay to identify small molecule agonists of the estrogen receptor beta (ER-beta) signaling pathway - cell viability counter screen (AID 1259380); also: nearly all actives have a fitted effect of over 30% in size; also: potency is read from the fitted curve at half-maximal effect
Procedure, shortened: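 HEK293T ER-beta-UAS-bla; 2% CS-FBS; 6 hr pre-plate, 16 hr cpd at 37C/5% CO2; LiveBLAzer read first, then CellTiter-Glo 30 min RT, luminescence.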

[5] = qHTS assay to identify small molecule antagonists of the estrogen receptor beta (ER-beta) signaling pathway - cell viability counter screen (AID 1259382); also: nearly all actives have a fitted effect of over 55% in size; also: potency is read from the fitted curve at half-maximal effect;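 as to activity change, negative = cytotoxicity: HEK293T cells carrying ER-beta-UAS-bla reporter stimulated with estradiol; series mostly up to about 92 µM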
Procedure, shortened: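 Cells: ER-beta-UAS-bla HEK293T, 2,000/well, 2% CS-FBS, 6 hr settle. Cpd + E2 (1nM final), 16 hr, 37C/5% CO2. Bla FRET substrate 2 hr RT, then CellTiter-Glo 30 min RT, luminescence.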

[6] = target: Estrogen receptor (Homo sapiens) (UniProt P03372); experiment: qHTS assay to identify small molecule agonists of the estrogen receptor alpha (ER-alpha) signaling pathway in the presence of an antagonist (AID 1259383; calls by dose curve; also: top concentration of the series differs between compounds; nearly all actives have a fitted effect of over 15% in size)
Sequence of Estrogen receptor (Homo sapiens) (P03372 whole entry, looked up): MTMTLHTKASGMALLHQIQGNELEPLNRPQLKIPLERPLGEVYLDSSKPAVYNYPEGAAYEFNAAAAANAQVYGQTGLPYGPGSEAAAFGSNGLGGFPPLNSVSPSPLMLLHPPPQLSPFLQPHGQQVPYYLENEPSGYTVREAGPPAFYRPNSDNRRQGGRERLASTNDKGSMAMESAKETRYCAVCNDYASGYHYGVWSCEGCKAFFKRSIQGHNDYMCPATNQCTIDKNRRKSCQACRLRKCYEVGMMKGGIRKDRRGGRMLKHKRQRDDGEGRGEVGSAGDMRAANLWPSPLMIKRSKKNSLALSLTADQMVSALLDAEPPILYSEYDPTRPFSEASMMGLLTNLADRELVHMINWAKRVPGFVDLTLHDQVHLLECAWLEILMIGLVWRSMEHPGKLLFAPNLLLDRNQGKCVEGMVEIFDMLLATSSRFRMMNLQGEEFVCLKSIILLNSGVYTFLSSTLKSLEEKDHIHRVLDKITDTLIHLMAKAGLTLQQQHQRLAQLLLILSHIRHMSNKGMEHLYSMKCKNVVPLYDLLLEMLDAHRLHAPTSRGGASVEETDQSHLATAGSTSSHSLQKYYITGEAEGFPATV
Procedure, shortened: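 VM7Luc4E2, endog. ER-alpha + 4×ERE-luc; charcoal-stripped FBS, phenol red-free, 5 d; 24hr plating; +10.0nM ICI-182,780 (final); cpds 15 conc, 22hr, 37C/5% CO2; ONE-Glo luminescence.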

[7] = qHTS assay to identify small molecule agonists of the estrogen receptor alpha (ER-alpha) signaling pathway in the presence of an antagonist - cell viability counter screen (AID 1259386);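 also: series mostly up to about 92 µM; cells exposed to compounds for 22 h at 37 °C before the viability read; nearly all actives have a fitted effect of over 30% in size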
Procedure, shortened: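 VM7Luc4E2, stripped-serum pre-culture 5 d; 24hr plating; +ICI-182,780 10.0nM final; cpds 15 conc, 22hr, 37C/5% CO2; CellTiter-Fluor added at 21hr, fluorescence 1hr later.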

[8] = target: Progesterone receptor (Homo sapiens) (UniProt P06401); experiment: qHTS assay to identify small molecule agonists of the progesterone receptor (PR) signaling pathway (AID 1346784; calls by dose curve; also: nearly all actives have a fitted effect of over 30% in size)
Sequence of Progesterone receptor (Homo sapiens) (P06401 whole entry, looked up): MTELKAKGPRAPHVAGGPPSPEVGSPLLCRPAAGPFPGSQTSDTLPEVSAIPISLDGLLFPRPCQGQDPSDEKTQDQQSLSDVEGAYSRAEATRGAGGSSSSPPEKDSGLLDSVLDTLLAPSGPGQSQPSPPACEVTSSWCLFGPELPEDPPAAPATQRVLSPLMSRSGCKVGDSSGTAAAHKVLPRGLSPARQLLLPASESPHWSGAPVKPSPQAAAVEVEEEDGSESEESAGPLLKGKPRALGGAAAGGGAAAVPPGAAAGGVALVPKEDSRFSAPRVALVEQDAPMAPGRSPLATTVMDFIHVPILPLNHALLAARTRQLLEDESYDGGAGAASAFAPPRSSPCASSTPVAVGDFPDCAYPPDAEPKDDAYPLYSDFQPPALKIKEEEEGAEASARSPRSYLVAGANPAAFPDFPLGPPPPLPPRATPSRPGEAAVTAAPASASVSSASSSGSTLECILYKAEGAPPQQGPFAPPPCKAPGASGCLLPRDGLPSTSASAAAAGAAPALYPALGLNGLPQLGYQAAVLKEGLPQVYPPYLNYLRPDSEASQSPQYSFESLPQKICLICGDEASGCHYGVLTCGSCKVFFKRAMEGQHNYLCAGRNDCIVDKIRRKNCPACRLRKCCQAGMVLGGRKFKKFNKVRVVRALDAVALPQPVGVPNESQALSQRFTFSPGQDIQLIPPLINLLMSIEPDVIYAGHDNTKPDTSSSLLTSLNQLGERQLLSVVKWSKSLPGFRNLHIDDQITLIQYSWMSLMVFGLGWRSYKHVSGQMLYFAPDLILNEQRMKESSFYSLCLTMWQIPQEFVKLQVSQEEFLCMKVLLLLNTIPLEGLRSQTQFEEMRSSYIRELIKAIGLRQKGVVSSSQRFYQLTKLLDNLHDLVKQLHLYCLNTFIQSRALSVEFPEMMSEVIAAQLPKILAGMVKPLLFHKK
Procedure, shortened: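 Beta-lactamase reporter read-out: after 16 hr compound treatment at 37C and a further 2 hr at room temperature with LiveBLAzer B/G FRET substrate, fluorescence was measured in PR-UAS-bla HEK 293T cells grown in 2% charcoal-stripped serum.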

[9] = qHTS assay to identify small molecule antagonists of the progesterone receptor (PR) signaling pathway - cell viability counter screen (AID 1346798);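 also: HEK293T PR-UAS-bla cells stimulated with the agonist R5020; series mostly up to about 92 µM; nearly all actives have a fitted effect of over 50% in size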
Procedure, shortened: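 HEK293T PR-UAS-bla, 2% charcoal-stripped FBS; 4 hr pre-plate; cpd + R5020, 16 h 37C; LiveBLAzer read first; then CellTiter-Glo 30 min RT, luminescence.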

[10] = qHTS assay to identify small molecule agonists of the progesterone receptor (PR) signaling pathway - cell viability counter screen (AID 1346799; calls by dose curve; also: nearly all actives have a fitted effect of over 45% in size; also: potency is read from the fitted curve at half-maximal effect)
Procedure, shortened: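 Luminescence from CellTiter-Glo, added after the beta-lactamase FRET read in the same wells, gave cytotoxicity in PR-UAS-bla HEK293T cells treated with compounds for 16 hr at 37C.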

[11] = qHTS assay to identify small molecule antagonists of the TGF-beta/Smad signaling pathway - cell viability counter screen (AID 1346824); also: nearly all actives have a fitted effect of over 50% in size
Procedure, shortened: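 Cytotoxicity counter-screen run in the same wells as the beta-lactamase Smad reporter read: CellTiter-Glo luminescence after 30 min at room temperature. HEK 293T SBE-bla cells had 5 hr compound exposure at 37 C with TGF-beta1 (0.25 ng/mL stock).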

[12] = qHTS assay to identify small molecule agonists of the TGF-beta/Smad signaling pathway (AID 1346859; active = well fitted activation curve with a large enough effect in the signal ratio in the repeat runs, not every such curve was filed as active; the % refers to the signal ratio; also: series mostly up to about 77 µM)
Procedure, shortened: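 SBE-bla HEK 293T, 4,000 cells/well, plated o/n; cpd in DMSO, 5 hr, 37 C/5% CO2; B/G FRET substrate 2 hr RT; ex 405, em 460/530 nm.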

[13] = target: Thyrotropin-releasing hormone receptor (Homo sapiens) (UniProt P34981); experiment: qHTS assay to identify small molecule antagonists of the thyrotropin-releasing hormone receptor (TRHR) signaling pathway (AID 1346877; active = well fitted inhibition curve with a large enough effect in the repeat runs, not every such curve was filed as active; also: series mostly up to about 51 µM)
Sequence of Thyrotropin-releasing hormone receptor (Homo sapiens) (P34981 whole entry, looked up): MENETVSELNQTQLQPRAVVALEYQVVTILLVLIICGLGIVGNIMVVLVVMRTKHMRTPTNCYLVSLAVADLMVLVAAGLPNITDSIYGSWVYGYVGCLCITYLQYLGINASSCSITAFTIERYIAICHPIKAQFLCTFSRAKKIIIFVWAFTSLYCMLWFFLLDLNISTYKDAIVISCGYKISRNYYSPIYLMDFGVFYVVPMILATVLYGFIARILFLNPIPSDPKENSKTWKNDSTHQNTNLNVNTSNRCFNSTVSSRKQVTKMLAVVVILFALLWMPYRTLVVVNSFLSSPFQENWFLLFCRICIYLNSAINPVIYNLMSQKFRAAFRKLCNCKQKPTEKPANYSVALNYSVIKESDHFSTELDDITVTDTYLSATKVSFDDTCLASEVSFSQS
Procedure, shortened: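 Intracellular calcium fluorescence, read kinetically every second over 3 min, reports TRH-evoked signalling in HEK293 cells carrying TRHR. Test compounds were added 5 min ahead of a 1 nM TRH challenge.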

[14] = target: Thyrotropin-releasing hormone receptor (Homo sapiens) (UniProt P34981); experiment: qHTS assay to identify small molecule agonists of the thyrotropin-releasing hormone receptor (TRHR) signaling pathway (AID 1346891; calls by dose curve; also: series mostly up to about 58 µM)
Procedure, shortened: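 Intracellular calcium rise, read as fluorescence every second for 3 min, served as the agonist signal in dye-loaded HEK293 cells expressing TRHR; each compound ran at 15 concentrations in triplicate.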

[15] = qHTS assay to identify small molecule agonists or antagonists of the thyroid stimulating hormone receptor (TSHR) signaling pathway - wild type cell line counter screen (AID 1259384; calls by dose curve)
Procedure, shortened: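 Counter screen in untransfected Hek293: compounds (15-point titration, triplicate) plus phosphodiesterase inhibitor Ro20-1724 added after 18 h plating; 30 min RT. Intracellular cAMP via competitive d2/cryptate immunoassay, 1 h incubation.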

[16] = target: Thyrotropin receptor (Homo sapiens) (UniProt P16473); experiment: qHTS assay to identify small molecule antagonists of the thyroid stimulating hormone receptor (TSHR) signaling pathway (AID 1259385; calls by dose curve; also: nearly all actives have a fitted effect of over 20% in size; also: potency is read from the fitted curve at half-maximal effect)
Sequence of Thyrotropin receptor (Homo sapiens) (P16473 whole entry, looked up): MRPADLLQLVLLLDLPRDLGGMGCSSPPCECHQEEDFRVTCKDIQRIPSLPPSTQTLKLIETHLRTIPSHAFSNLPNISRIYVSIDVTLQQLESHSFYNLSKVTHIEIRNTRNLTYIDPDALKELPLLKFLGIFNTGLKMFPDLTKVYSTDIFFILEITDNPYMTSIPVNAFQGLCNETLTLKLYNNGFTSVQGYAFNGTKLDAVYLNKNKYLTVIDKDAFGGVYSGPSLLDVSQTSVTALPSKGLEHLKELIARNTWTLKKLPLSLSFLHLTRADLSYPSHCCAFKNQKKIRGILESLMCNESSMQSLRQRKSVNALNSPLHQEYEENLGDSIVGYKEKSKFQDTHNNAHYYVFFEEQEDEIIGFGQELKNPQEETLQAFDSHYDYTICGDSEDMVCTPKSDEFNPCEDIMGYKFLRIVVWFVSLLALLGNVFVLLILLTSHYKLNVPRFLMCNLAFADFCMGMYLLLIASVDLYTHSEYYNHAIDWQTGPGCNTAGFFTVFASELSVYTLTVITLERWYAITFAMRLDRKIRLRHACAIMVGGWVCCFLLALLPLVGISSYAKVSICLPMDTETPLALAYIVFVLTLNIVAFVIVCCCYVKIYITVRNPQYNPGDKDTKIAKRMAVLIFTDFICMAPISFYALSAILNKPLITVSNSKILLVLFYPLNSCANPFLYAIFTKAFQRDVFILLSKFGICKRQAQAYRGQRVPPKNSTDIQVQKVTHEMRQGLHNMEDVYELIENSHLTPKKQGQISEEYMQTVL
Procedure, shortened: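 Antagonist mode: compound-treated TSHR-expressing HEK293 cells were stimulated with 1.5 ng/mL TSH (final) in presence of Ro20-1724 for 30 min at RT. HTRF cAMP detection after 1 h; each compound tested at 15 concentrations, triplicate.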

[17] = target: Progesterone receptor (Homo sapiens) (UniProt P06401); experiment: qHTS assay to identify small molecule antagonists of the progesterone receptor (PR) signaling pathway (AID 1346795; active = well fitted inhibition curve with a large enough effect in the signal ratio in the repeat runs, not every such curve was filed as active; the % refers to the signal ratio; also: potency is read from the fitted curve at half-maximal effect)
Procedure, shortened: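 Read-out is fluorescence from the LiveBLAzer B/G FRET substrate, cleaved by a UAS-controlled beta-lactamase in PR-UAS-bla HEK293T cells after 16 hr exposure to compound plus 1 nM promegestone (final), followed by 2 hr at room temperature.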

[18] = qHTS assay to identify small molecule agonists of the TGF-beta/Smad signaling pathway - cell viability counter screen (AID 1346829); also: nearly all actives have a fitted effect of over 45% in size; also: potency is read from the fitted curve at half-maximal effect; as to activity change, negative = cytotoxicity: top concentration of the series differs between compounds
Procedure, shortened: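 In parallel with the Smad reporter read, viability of HEK 293T cells stably carrying SBE-bla is quantified by ATP luminescence following 5 hr compound treatment.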

[19] = Human pregnane X receptor (PXR) small molecule agonists, qHTS cell viability counter screen (AID 1346977); also: nearly all actives have a fitted effect of over 50% in size; also: potency is read from the fitted curve at half-maximal effect
Procedure, shortened: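 PXR-Luc HepG2, 2,000 cells/well, 5% charcoal-stripped FBS; 5hr settle; cpd 24hr, 37C/5% CO2; CellTiter-Fluor at 23hr, read 1hr later (fluorescence).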
% is scaled to controls: 0 for no effect and ±100 for the full control effect.

COC(=O)CC(C)CCC=C(C)C (configuration not stated)
inactive: Potency [1] | Potency [2] | Potency [3] | Potency [4] | Potency [5] | Potency [6] | Potency [7] | outcome [8] | Potency [9] | Potency [10] | Potency [11] | Potency [12] | Potency [13] | Potency [14]

O=S(=O)(O)c1cc(S(=O)(=O)O)c2ccc3c(S(=O)(=O)O)cc(S(=O)(=O)O)c4ccc1c2c43
inactive: activation [1] -3.15% [at 19 µM] | activity, negative = inhibition [2] -6.24% [at 19 µM] | activity change, negative = cytotoxicity [3] 1.33% [at 19 µM] | activity change, negative = cytotoxicity [4] 1.19% [at 19 µM] | activity change, negative = cytotoxicity [5] 6.71% [at 19 µM] | activation [6] -1.94% [at 19 µM] | cAMP activity change [15] 5.29% [at 18.9 µM] | activity change, negative = inhibition [16] -2.92% [at 19 µM] | activity change, negative = cytotoxicity [7] -2.62% [at 19 µM] | activation [8] -0.344% [at 19 µM] | activity change, negative = inhibition [17] 5.54% [at 18.9 µM] | activity change, negative = cytotoxicity [9] -15.6% [at 18.9 µM] | activity change, negative = cytotoxicity [10] -11.2% [at 19 µM] | activity change, negative = cytotoxicity [18] 10.3% [at 15.8 µM] | activation [12] 1.38% [at 15.8 µM] | activity, negative = inhibition [13] -5.39% [at 10.5 µM] | activation [14] -0.321% [at 11.8 µM] | activity change, negative = cytotoxicity [19] 3.17% [at 19 µM]

Cc1cc(=O)[nH]c(=O)[nH]1
inactive: Potency [1] | Potency [2] | Potency [3] | Potency [4] | Potency [5] | outcome [15] | Potency [16] | Potency [7] | outcome [8] | Potency [17] | Potency [9] | Potency [10] | Potency [11] | Potency [12] | Potency [13] | Potency [14] | Potency [19]

Brc1ccccn1
inactive: Potency [1] | Potency [2] | Potency [3] | Potency [4] | Potency [5] | Potency [6] | outcome [15] | Potency [16] | outcome [8] | Potency [17] | Potency [9] | Potency [11] | Potency [18] | Potency [12] | Potency [13] | Potency [14] | Potency [19]

CN(C)c1ccc(N=Nc2ccccc2C(=O)O)cc1
inactive: Potency [1] | Potency [4] | Potency [5] | Potency [6] | Potency [18] | Potency [12] | Potency [13] | Potency [14]
active: Potency [2] 15.4 µM | Potency [3] 68.6 µM | Potency [17] 15.4 µM | Potency [19] 61.1 µM

O=C(Nc1ccc(Cl)cc1)Nc1ccc(Cl)c(C(F)(F)F)c1
inactive: Potency [1] | Potency [6] | outcome [15] | Potency [12] | Potency [13] | Potency [14]
active: Potency [2] 7.5 µM | Potency [3] 11.9 µM | Potency [4] 13.3 µM | Potency [5] 13.3 µM | Potency [16] 26.6 µM | Potency [18] 15.1 µM | Potency [19] 7.5 µM

C=CC(=O)OCCN(CC)CC
inactive: Potency [1] | Potency [2] | Potency [3] | Potency [4] | Potency [5] | Potency [6] | outcome [15] | Potency [16] | Potency [7] | outcome [8] | Potency [17] | Potency [9] | Potency [10] | Potency [11] | Potency [18] | Potency [12] | Potency [19]

Cc1ccc2ccc3cccc4ccc1c2c34
active: Potency [4] 24.3 µM | Potency [10] 27.3 µM
inactive: Potency [1] | Potency [2] | Potency [3] | Potency [5] | Potency [6] | outcome [15] | Potency [16] | Potency [7] | Potency [12] | Potency [13] | Potency [14] | Potency [19]
